Test results as given in PubChem BioAssay (NCI).
This is part of a sample that, as a whole, favours compounds with a hit. Of some 83,000 tested, about 20% had one in any assay.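 Interpretation: 100, growth as untreated; towards 0, rising growth inhibition; 0, no net growth; 0 to -100, cell death. Compounds scoring below 10 were considered active.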 Values without a mark were called inactive. Calls of active or inactive are those of the source.

Experiments:
Assay in all cases: NCI-60 one-dose screen, 48 h (100 = growth as untreated, 0 = no growth, -100 = all killed)
Conditions in all cases: 10 µM unless noted
NCI-H23 lung = tested on: NCI-H23 lung
NCI-H226 lung = tested on: NCI-H226 lung
NCI-H322M lung = tested on: NCI-H322M lung
HOP-62 NSCLC = tested on: HOP-62 NSCLC
NCI-H460 lung = tested on: NCI-H460 lung
HOP-92 NSCLC = tested on: HOP-92 NSCLC
NCI-H522 lung = tested on: NCI-H522 lung
A549/ATCC NSCLC = tested on: A549/ATCC NSCLC
786-0 renal = tested on: 786-0 renal

| Compound | growth (NCI-H23 lung) | growth (NCI-H226 lung) | growth (NCI-H322M lung) | growth (HOP-62 NSCLC) | growth (NCI-H460 lung) | growth (HOP-92 NSCLC) | growth (NCI-H522 lung) | growth (A549/ATCC NSCLC) | growth (786-0 renal) |
| --- | --- | --- | --- | --- | --- | --- | --- | --- | --- |
| Cc1cc(N(CCCNc2ccnc3cc(Cl)ccc23)Cc2ccccn2)nc(N2CCCC2)n1 | 78.3% | 89.6% | 75.9% | 68.4% | 66.4% | 59.7% | 88% | 70.8% | 73.5% |
| O=C(c1ccccc1)c1ccc(N2C(=O)C3C4c5ccccc5C(/C=C/C(=O)c5ccccn5)(c5ccccc54)C3C2=O)cc1 (stereo not given) | 14.2% | 12.7% | 74.9% | 24.3% | 6.4% (active) | 55.6% | 30.6% | 44.3% | 2.11% (active) |
| CNCCNc1nc2ccccc2c2c(=O)c3cc(F)ccc3oc12 | 64.8% | 68% | 43.8% | 44.2% | 55.8% | 33.3% | 58% | 50.8% | 53.1% |
| CC12CC(C#N)CCC1O2 (stereo not given) | 109% | 115% | 127% | 108% | 103% | 93% | 109% | 100% | 102% |
| Cc1cc(-c2ccccc2)cc(SC#N)[n+]1[O-] | 55.9% | 69.4% | 50.5% | 40.2% | 19% | 82.2% | 39.2% | 33.7% | 41.1% |
| CCN(CC)c1ccc(Nc2ccc(CC(=O)c3ccccc3)cc2)cc1 | 81.1% | 97.4% | 90.7% | 94.6% | 96.3% | 77.5% | 47% | 91.4% | 88.3% |
| CN1CCN(C(=O)[C@@]2(C)CC[C@]3(C)CC[C@]4(C)C(=CC[C@@H]5[C@@]6(C)C/C(=C/c7ccncc7)C(=O)C(C)(C)[C@@H]6CC[C@]54C)[C@@H]3C2)CC1 | 59.3% | 88.6% | 79.7% | 68.4% | 24.4% | 34.3% | 69% | 45.9% | 58.4% |
| C#CC[C@H](N)C(=O)O | 103% [20 µM] | 106% [20 µM] | 97.8% [20 µM] | 94.4% [20 µM] | 104% [20 µM] | 87.3% [20 µM] | 89.2% [20 µM] | 99% [20 µM] | 98.1% [20 µM] |
| O=C(CCc1nc(-c2cccc(Cl)c2)no1)Nc1ccccn1 | 89.2% | 89.8% | 108% | 124% | 103% | 82.3% | 84.5% | 111% | 96.3% |
| CCO/C=N/C1=C(C#N)C(c2ccc(OC)cc2)c2c(c3ccccc3n(C)c2=O)O1 (stereo not given) | 101% | 95.2% | 101% | 91.5% | 105% | 101% | 90.2% | 97.8% | 105% |
| Cc1cc(Cc2cc(C)cc(C(C)(C)C)c2O)c(O)c(C(C)(C)C)c1 | 23.3% | 58.3% | 75.7% | 68.3% | 8.85% (active) | 18.5% | 29.9% | 27.3% | 57% |
| N#Cc1c(N)nc2c(nnn2-c2cccc(Br)c2)c1N | 89.5% | 95.7% | 97.6% | 94.8% | 97.1% | 82.2% | 86% | 92.6% | 105% |
| COc1cc2c(cc1OC)-c1ccc3cc4c(cc3c1N(CCN(C)C)C2)OCO4 | -8.26% (active) | -84.7% (active) | -3.14% (active) | -21.6% (active) | -34.2% (active) | -5.08% (active) | -44.9% (active) | -57.3% (active) | -87.7% (active) |
| O=C(Oc1ccc([N+](=O)[O-])cc1)c1ccc(CBr)cc1 | 98.5% | 106% | 100% | 139% | 100% | 88.5% | -21.2% (active) | 97.9% | 108% |
| CC(=[N-])N1CCC[C@@H](Nc2c3ccccc3nc3ccccc23)C1.[Cl][Pt].[NH-]CCC[NH-] | -2.65% (active) | -4.62% (active) | 44.9% | 51.9% | 0.597% (active) | 28.7% | -18.5% (active) | 7.75% (active) | 53.5% |
| CN(C)CCOC(=O)Nc1ccc(Cl)cc1 | 102% | 88.8% | 92.2% | 88.4% | 106% | 85.5% | 64.9% | 94.7% | 94.2% |
| Cc1c(Cl)cccc1NS(=O)(=O)c1ccccc1 | 113% | 93.1% | 110% | 112% | 112% | 89.2% | 98.4% | 104% | 106% |
| Nc1ccn(C2OC(F)(CO)C(O)C2F)c(=O)n1 (stereo not given) | 10.3% | 89.4% | 71.1% | 17.3% | 12.7% | 53.3% | 32.8% | 21.8% | 10.9% |
| NC(=O)c1c(NC(=O)c2ccccn2)sc2c1CCC(=O)C2 | 17.2% | 70.7% | 94.3% | 81% | 71.2% | 15.9% | -13.5% (active) | 60.6% | 89.4% |
| Cc1nc(Nc2ccc(NC(=S)Nc3ccccc3)cc2)c2ccccc2n1 | 91.6% | 97.4% | 103% | 118% | 107% | 115% | 105% | 95.9% | 103% |
| Cc1cn(C2CCCCC2)c(=O)[nH]c1=O | 115% | 101% | 129% | 109% | 117% | 97.4% | 97.8% | 101% | 107% |
| Cc1ccc2c(n1)C(=O)C(Oc1ccc(F)cc1)=CC2=O | 94.9% | 76.5% | 101% | 125% | 101% | 123% | -43.9% (active) | 99.4% | 107% |
| O=[N+]([O-])c1ccc(-c2cc3c(Nc4ccc(Cl)c(C(F)(F)F)c4)ncnc3s2)cc1 | -6.97% (active) | 20.1% | 20.9% | 20.8% | 4.13% (active) | -14.3% (active) | -1.24% (active) | 10.1% | 19.2% |
| CC(C)CCC[C@@H](C)[C@H]1CCC2C3=CCn4c(=O)ccc(=O)n4C3CC[C@@]21C (stereo not given in full) | -55.4% (active) | -91.8% (active) | -55.3% (active) | -93.3% (active) | -89.9% (active) | -94% (active) | -66.1% (active) | -79.3% (active) | -100% (active) |
| Cc1c(C(N)=O)sc2nc(C)n(/N=c3\scc(-c4ccccc4)n3Cc3ccccc3)c(=O)c12 | 20.5% | 30.9% | 35.4% | 24.2% | 7.46% (active) | -19.1% (active) | 24.9% | 0% (active) | 50.7% |
| CC(=O)C(C(C)=O)c1nc2sc3cc(Cl)ccc3n2c(=N)c1C#N | 81.4% | 75.1% | 87.3% | 81.9% | 95.2% | 56% | 83% | 98.7% | 98.3% |
| CCOC(=O)c1c2c(c(C)n1C)-c1nn(Cc3ccc(OC)cc3)cc1CC2 | 83.2% | 94.5% | 190% | 132% | 111% | -0.787% (active) | 90.7% | 91.9% | 74.7% |
| CCCCCCCSc1ccc(C(=O)O)cc1 | 102% | 97.2% | 99.7% | 106% | 104% | 83.5% | 100% | 98.9% | 100% |
| O=[N+]([O-])c1ccc2[nH]cc(-c3c4ccsc4cc4[nH]c5ccc([N+](=O)[O-])cc5c34)c2c1 | 7.93% (active) | -9.9% (active) | 20.4% | 10.8% | 4.39% (active) | 26.8% | -22.9% (active) | 5.78% (active) | -44% (active) |
| COc1ccc(/C=C(\C#N)n2nnc3ccccc32)cc1 | 15.1% | 1.15% (active) | 25.8% | 26.2% | 2.42% (active) | 24.7% | 21.2% | 19.5% | 7.4% (active) |
